In PubChem BioAssay AID1159580 (chemical genetic matrix, 2015):
“And” between values parts separate entries of the source, which are not always exact repeats. Equal entries are not always repeated. Hit rate of the full screen: of about 5,500 compounds, about 2,000 (36%) were called active. Roughly 18% stayed inconclusive and do not appear here. Cut-off read from the data, not from the text of the source: active = normalized growth mostly below about 0.91 (no sharp cut-off); inconclusive = no clear call, values can overlap the other calls; inactive = mostly above about 0.92. Some of the results follow.

Test: chemical genetic growth profiling, strain panel (AID 1159580);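 note: tested at 20 µM; growth read once vehicle control cultures reached saturation at 30 °C; 1 = growth at the plate median or of vehicle wells; lower values mean less growth of the strain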
Conditions: S. cerevisiae deletion strains, growth OD

Measured: normalized growth

C=CC(C1=CC(=O)C=CC1=O)c1ccccc1 (stereo unspecified)
inactive: locus YAL021C, strain ccr4, hits give low values 1.01 | locus YAL026C, strain drs2, hits give low values 0.983 | locus YAL030W, strain snc1, hits give low values 1 | locus YBL061C, strain skt5, hits give low values 1 | locus YBR009C, strain hhf1, hits give low values 0.995 | locus YBR021W, strain FUR4, hits give low values 0.982 | locus YBR023C, strain chs3, hits give low values 1.01 | locus YBR171W, strain sec66, hits give low values 1.02 | locus YBR229C, strain ROT2, hits give low values 0.974 | locus YBR231C, strain swc5, hits give low values 1.01 | locus YBR279W, strain paf1, hits give low values 0.993 | locus YCL011C, strain gbp2, hits give low values 1.01 | locus YCL016C, strain dcc1, hits give low values 0.994 | locus YCL029C, strain bik1, hits give low values 1 | locus YCL061C, strain MRC1, hits give low values 0.993 | locus YCL069W, strain vba3, hits give low values 1 | locus YCR088W, strain abp1, hits give low values 1.01 | locus YDL005C, strain med2, hits give low values 1.01 | locus YDL035C, strain GPR1, hits give low values 0.937 | locus YDL040C, strain nat1, hits give low values 0.989 | locus YDL074C, strain BRE1, hits give low values 0.916 | locus YDL101C, strain DUN1, hits give low values 0.96 | locus YDL185W, strain tfp1, hits give low values 0.994 | locus YDL192W, strain arf1, hits give low values 0.956 | locus YDR001C, strain nth1, hits give low values 1.01 | locus YDR069C, strain doa4, hits give low values 1.01 | locus YDR101C, strain arx1, hits give low values 0.977 | locus YDR137W, strain rgp1, hits give low values 0.961 | locus YDR159W, strain sac3, hits give low values 1.03 | locus YDR195W, strain ref2 1.01 | locus YDR297W, strain sur2, hits give low values 0.996 | locus YDR318W, strain mcm21, hits give low values 0.953 | locus YDR334W, strain swr1, hits give low values 1.01 | locus YDR335W, strain msn5, hits give low values 0.999 | locus YDR388W, hits give low values 0.991 | locus YDR392W, strain spt3, hits give low values 0.917 | locus YDR502C, strain sam2, hits give low values 0.95 | locus YEL003W, strain gim4, hits give low values 0.982 | locus YEL037C, strain rad23, hits give low values 1.01 | locus YEL061C, strain CIN8 (second series), hits give low values 1.01 | locus YEL061C, strain CIN8, hits give low values 0.974 | locus YER015W, strain faa2, hits give low values 0.996 | locus YER016W, strain bim1, hits give low values 1 | locus YER110C, hits give low values 0.98 | locus YER111C, strain swi4, hits give low values 1 | locus YER155C, strain BEM2 (second series), hits give low values 0.895 | locus YER155C, strain BEM2, hits give low values 1.01 | locus YER167W, strain BCK2, hits give low values 0.947 | locus YFR010W, strain ubp6, hits give low values 1 | locus YGL078C, strain dbp3, hits give low values 0.995 | locus YGL167C, strain pmr1, hits give low values 1.01 | locus YGL173C, strain kem1, hits give low values 1 | locus YGL227W, strain vid30, hits give low values 1.01 | locus YGL240W, strain doc1, hits give low values 0.964 | locus YGL248W, strain PDE1, hits give low values 0.907 | locus YGL253W, strain hxk2, hits give low values 1.02 | locus YGR135W, strain pre9, hits give low values 0.931 | locus YGR252W, strain gcn5, hits give low values 0.952 | locus YHR013C, strain ard1, hits give low values 1.04 | locus YHR027C, strain rpn1, hits give low values 1.01 | locus YHR030C, strain SLT2, hits give low values 0.984 and 1.06 | locus YHR079C, strain IRE1 (second series), hits give low values 0.98 | locus YHR079C, strain IRE1, hits give low values 1.02 | locus YHR094C, strain hxt1, hits give low values 0.993 | locus YHR129C, strain ARP1, hits give low values 0.957 | locus YHR142W, strain chs7, hits give low values 1.01 | locus YHR200W, strain rpn10, hits give low values 0.963 | locus YIL066C, strain RNR3, hits give low values 0.875 | locus YIL073C, strain SPO22, hits give low values 0.916 | locus YIL125W, strain kgd1, hits give low values 0.998 | locus YIR030C, strain dcg1, hits give low values 0.972 | locus YJL092W, strain hpr5, hits give low values 1.01 | locus YJL095W, strain BCK1 (second series), hits give low values 1.01 | locus YJL095W, strain BCK1, hits give low values 0.891 and 1.06 | locus YJL115W, strain asf1, hits give low values 1.01 | locus YJL129C, strain trk1, hits give low values 1.04 | locus YJL134W, strain LCB3, hits give low values 0.99 | locus YJL154C, strain vps35, hits give low values 0.997 | locus YJL164C, strain tpk1, hits give low values 0.984 | locus YJL166W, strain qcr8, hits give low values 0.991 | locus YJL168C, strain set2, hits give low values 0.992 | locus YJL187C, strain SWE1 (second series), hits give low values 0.937 | locus YJL187C, strain SWE1, hits give low values 1 | locus YJR043C, strain POL32, hits give low values 0.889 | locus YJR066W, strain TOR1, hits give low values 1 | locus YJR075W, strain HOC1, hits give low values 0.929 | locus YKL009W, strain mrt4, hits give low values 0.956 | locus YKL068W, hits give low values 1.05 | locus YKL085W, strain MDH1 (second series), hits give low values 0.978 | locus YKL085W, strain MDH1, hits give low values 0.978 | locus YKL160W, strain elf1, hits give low values 0.987 | locus YKR026C, strain gcn3, hits give low values 1.01 | locus YKR091W, strain srl3, hits give low values 1.01 | locus YLL001W, strain dnm1, hits give low values 0.978 | locus YLL026W, hits give low values 1 | locus YLL041C, strain sdh2, hits give low values 1.01 | locus YLR027C, strain aat2, hits give low values 1.01 | locus YLR058C, strain SHM2, hits give low values 0.958 | locus YLR102C, strain apc9, hits give low values 0.978 | locus YLR113W, strain HOG1, hits give low values 1.02 | locus YLR221C, strain rsa3, hits give low values 0.992 | locus YLR258W, strain gsy2, hits give low values 1.01 | locus YLR262C, strain YPT6 (second series), hits give low values 0.969 | locus YLR268W, strain sec22, hits give low values 0.925 | locus YLR320W, strain mms22, hits give low values 0.983 | locus YLR342W, strain FKS1 (second series), hits give low values 0.794 | locus YLR342W, strain FKS1, hits give low values 1.02 | locus YLR357W, strain rsc2, hits give low values 0.988 | locus YLR370C, strain arc18, hits give low values 1.01 | locus YLR371W, strain rom2, hits give low values 0.973 | locus YLR384C, strain iki3, hits give low values 1.01 | locus YML016C, strain PPZ1, hits give low values 0.976 | locus YML032C, strain rad52, hits give low values 0.965 | locus YML120C, strain ndi1, hits give low values 0.998 | locus YML124C, strain tub3, hits give low values 0.971 | locus YMR058W, strain fet3, hits give low values 1 | locus YMR078C, strain ctf18, hits give low values 0.963 | locus YMR125W, strain sto1, hits give low values 1.02 | locus YMR129W, hits give low values 1 | locus YMR205C, strain PFK2, hits give low values 0.997 | locus YMR223W, strain ubp8, hits give low values 0.971 | locus YMR231W, strain pep5, hits give low values 0.986 | locus YMR263W, strain SAP30, hits give low values 0.966 | locus YMR307W, strain GAS1, hits give low values 0.966 | locus YNL067W, strain RPL9B, hits give low values 0.943 | locus YNL071W, strain lat1, hits give low values 1.01 | locus YNL153C, strain GIM3, hits give low values 0.93 | locus YNL183C, strain NPR1, hits give low values 0.975 | locus YNL209W, strain ssb2, hits give low values 0.996 | locus YNL248C, strain rpa49, hits give low values 0.986 | locus YNL250W, strain rad50, hits give low values 1 | locus YNL271C, strain bni1, hits give low values 0.979 | locus YNL298W, strain CLA4, hits give low values 0.982 | locus YNL322C, strain KRE1 (second series), hits give low values 1.01 | locus YNL322C, strain KRE1, hits give low values 0.945 | locus YNR049C, strain mso1, hits give low values 1.02 | locus YNR052C, strain pop2, hits give low values 0.997 | locus YOL012C, strain htz1 0.678 | locus YOL147C, strain pex11, hits give low values 0.975 | locus YOR001W, strain rrp6, hits give low values 0.997 | locus YOR061W, strain CKA2, hits give low values 0.978 | locus YOR069W, strain VPS5, hits give low values 0.982 | locus YOR070C, strain gyp1, hits give low values 0.981 | locus YOR080W, strain dia2, hits give low values 1 | locus YOR083W, strain WHI5, hits give low values 0.981 | locus YOR106W, strain vam3, hits give low values 0.981 | locus YOR136W, strain idh2, hits give low values 1 | locus YOR144C, strain elg1, hits give low values 0.975 | locus YOR231W, strain MKK1, hits give low values 1.04 | locus YOR265W, strain rbl2, hits give low values 1.02 | locus YOR270C, strain vph1, hits give low values 0.973 | locus YOR290C, strain snf2, hits give low values 0.962 | locus YOR316C, strain cot1, hits give low values 0.993 | locus YPL051W, strain arl3, hits give low values 0.978 | locus YPL078C, strain atp4, hits give low values 0.968 | locus YPL106C, strain sse1, hits give low values 1.02 | locus YPL240C, strain hsp82, hits give low values 1 | locus YPL256C, strain CLN2, hits give low values 1.05 | locus YPR119W, strain clb2, hits give low values 0.975 | locus YPR141C, strain kar3, hits give low values 0.991 | locus YPR167C, strain met16, hits give low values 0.963 | strain wtn01, hits give low values 0.931
active: locus YDL134C, strain PPH21, hits give low values 0.863 | locus YDR162C, strain NBP2, hits give low values 0.778 | locus YGL086W, strain mad1, hits give low values 0.927 | locus YGR078C, strain PAC10, hits give low values 0.805 | locus YGR229C, strain SMI1, hits give low values 0.722 | locus YKR001C, strain vps1, hits give low values 0.887 | locus YLR039C, strain RIC1, hits give low values 0.64 | locus YLR262C, strain YPT6, hits give low values 0.551 | locus YLR330W, strain CHS5, hits give low values 0.882 | locus YLR418C, strain cdc73, hits give low values 0.823 | locus YNL233W, strain BNI4, hits give low values 0.815 | locus YNL307C, strain MCK1, hits give low values 0.674 | locus YOR184W, strain ser1, hits give low values 0.811 | locus YPR163C, strain tif3, hits give low values 0.849
